Shown are actives, neighbours in structure and some others; about 3.1% of the full set was active somewhere.
Tau FP inhib: blocks human tau fibril formation measured by polarization; actives 0.39% (n = 280,000); Potency, µM (series often up to 57.7 µM), for the others: top-dose activity, negative = inhibition, usual class: inhibitors; AID 1468; P10636; K18 P301L tau heparin fibrillization, Alexa594 FP, 6 h; also: nearly all actives have a fitted effect of over 55% in size
Target sequence (P10636 561-689 P618L limits assumed): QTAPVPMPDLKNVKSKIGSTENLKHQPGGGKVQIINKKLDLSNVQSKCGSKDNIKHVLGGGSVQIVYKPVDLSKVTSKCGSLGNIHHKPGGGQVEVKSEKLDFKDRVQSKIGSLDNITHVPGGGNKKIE
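Human K18 P301L fragment (15 uM unlabeled plus 0.24 uM Alexa 594-labeled) in 100 mM sodium acetate pH 7 with compound, aggregation induced by 20 uM heparin for 6 hr at 37 C. ThT (30 uM) added for 1 hr, then Alexa 594 FP read.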
RGS12 GoLoco inh: blocks human Gai1 binding to RGS12 GoLoco peptide, red readout; P63096; Gai1:RGS12 GoLoco peptide FP, rhodamine, 10 min; Potency, µM (doses to about 61.6 µM), without a hit: top-dose activity, negative = inhibition, most hits filed as inhibitors; actives 0.44% (n = 230,000); active = well fitted inhibition curve with a large enough effect, not every such curve was filed as active; inactive = no such curve, though single readings can be large or run the other way; also: nearly all actives have a fitted effect of over 30% in size
TexasRed fluor: counter-screen for TRb-SRC2 inhibitors: fluorescence interference; TRb/SRC2 Texas Red total fluorescence interference; Potency, µM (highest dose often 106 µM), without a hit: at the highest dose fluorescence change, negative = quenching; actives 0.29% (n = 280,000); AID 1479; active = well fitted curve in either direction with a large enough effect; inconclusive = small, poorly fitted or top-dose-only effect
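Flags fluorescent or light-absorbing compounds by total fluorescence, S + 2P, at 555 nm excitation and 632 nm emission. Mixture: 20 nM Texas Red SRC2 peptide, 0.6 uM human TRb LBD, 1 uM T3, 5% DMSO; compound exposure 5 h at ambient temperature.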
Tau fibril ThT: inhibitors of human tau fibril formation, thioflavin T binding; Potency, µM (highest dose often 57.4 µM), inactives show top-dose activity, negative = inhibition, most hits filed as inhibitors; P10636; recombinant tau K18 P301L, heparin-induced fibrillization, ThT fluorescence; actives 2.1% (n = 270,000); also: nearly all actives have a fitted effect of over 55% in size
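K18 P301L tau (15 uM + 0.24 uM Alexa 594-tagged), heparin 20 uM, NaOAc pH 7, 6 h 37 C; ThT 30 uM, 1 h RT, ex 450/em 510 nm.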
Tau fluor cs: counter-screen for tau fibril formation inhibitors | AID 1463 | tau K18 P301L Alexa594 fluorescence, heparin fibrillization | Potency, µM (series often up to 57.7 µM), for inactives: at the highest dose activity change, negative = decrease | actives 0.93% (n = 280,000); also: nearly all actives have a fitted effect of over 55% in size
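Human tau K18 P301L (15 uM unlabeled, 0.24 uM Alexa 594-labeled) in 100 mM sodium acetate pH 7 with 20 uM heparin, 6 hr at 37 C. ThT 30 uM added, 1 hr ambient; Alexa 594 FP and total fluorescence read at 555/632 nm.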
TRb SRC2 PPI: disrupts binding of human TR beta to SRC2; P10828; TRbeta-SRC2 peptide binding, fluorescence polarization; receptor liganded with 1 µM T3; Potency, µM (doses to about 106 µM), inactives show top-dose activity change, negative = inhibition, usual class: inhibitors; actives 0.065% (n = 280,000); AID 1469;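 also: plate controls were bound peptide for no effect and peptide without receptor for full effect; nearly all actives have a fitted effect of over 50% in size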
Target sequence (P10828 whole entry, looked up): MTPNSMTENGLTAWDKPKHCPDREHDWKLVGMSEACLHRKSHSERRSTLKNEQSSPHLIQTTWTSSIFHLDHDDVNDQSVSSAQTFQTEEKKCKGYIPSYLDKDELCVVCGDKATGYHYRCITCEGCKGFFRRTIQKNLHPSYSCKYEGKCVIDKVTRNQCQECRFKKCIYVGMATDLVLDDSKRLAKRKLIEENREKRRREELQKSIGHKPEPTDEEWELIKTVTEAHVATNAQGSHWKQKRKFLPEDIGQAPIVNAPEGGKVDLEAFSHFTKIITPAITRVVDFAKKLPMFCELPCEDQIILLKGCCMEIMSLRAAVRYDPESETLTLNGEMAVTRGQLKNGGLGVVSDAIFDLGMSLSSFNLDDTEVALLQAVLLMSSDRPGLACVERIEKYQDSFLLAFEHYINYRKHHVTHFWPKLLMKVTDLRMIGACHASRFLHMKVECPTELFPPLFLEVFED
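Fluorescence polarization of 20 nM Texas Red SRC2 peptide with 0.6 uM human TRb ligand-binding domain, in Tris buffer with 1uM T3 and 5% DMSO. Incubated 5 hr ambient; normalized to unbound and bound controls.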
Starred values were filed as active, the others as inactive; i = inactive; ? = inconclusive; · = no result given; [ ] = another dose, or the depositor's remark. Unless noted, calls follow the shape of the dose curve; as a rule, active = well fitted curve in the direction sought with a large enough effect; inconclusive = small, poorly fitted or top-dose-only effect, or another doubt; inactive = no such curve, though single readings can be large; an effect the other way counts as inactive or inconclusive. Unless noted, % is scaled to controls: 0 for no effect and ±100 for the full control effect; potency is read from the fitted curve at half-maximal effect.

SMILES | Tau FP inhib | RGS12 GoLoco inh | TexasRed fluor | Tau fibril ThT | Tau fluor cs | TRb SRC2 PPI
N#Cc1nc(-c2cccs2)oc1NCc1ccc(Cl)cc1 | ? | 3.5% | -3.4% | -10.0% | 17.8µM*[quencher] | 7.4%
CC(C)(C)c1ccc(NC(=O)C(=O)C2C(=O)Nc3ccccc32)cc1 (centres undefined) | 5.3% | 9.1% | -2.8% | ? | -18.1% | 2.5%
CC(C)(CNC(=O)c1ccc([N+](=O)[O-])c(Cl)c1)CNC(=O)c1ccc([N+](=O)[O-])c(Cl)c1 | -2.0% | 10.2% | -5.2% | ? | 12.6µM*[quencher] | -7.0%
COc1cc(/C=C/c2ccc3c([N+](=O)[O-])cccc3n2)ccc1OCC(=O)O | -0.7% | 6.4% | -11.1% | 3.16µM* | -16.4% | -0.2%
O=c1/c(=C\c2cc([N+](=O)[O-])cc([N+](=O)[O-])c2O)sc2nc3ccccc3n12 | ? | 160.0% | 44.7µM*[quencher] | 5.01µM* | ? | 16.1%
COc1ccc(Cn2c(CCC(=O)Nc3cccc(Cl)c3)nc3cccnc32)cc1 | ? | · | -1.2% | 5.3% | -27.4% | -1.5%
CCCCCOc1ccc(/C=C/C(=O)Nc2sc(C)c(C)c2C(=O)OCC)cc1OC | ? | · | 4.8% | 28.2µM* | -23.4% | -10.2%
O=c1nc(/C=C/c2ccc(-c3ccc(F)cc3)o2)cc(C(F)(F)F)[nH]1 | -6.7% | 76.3% | 7.7% | 15.8µM* | -16.2% | 2.8%
CC(C)CN1C(=O)/C(=C(/C#N)C(=O)NC2CCCCC2)c2ccccc21 | ? | -6.4% | -0.2% | 17.8µM* | -13.2% | -3.8%
CCCCc1ccc(-n2nc3cc(C)c(NC(=O)Cc4ccccc4)cc3n2)cc1 | ? | · | -76.8%[53 µM] | 31.6µM* | 39.8µM*[quencher] | -25.3%[53 µM]
CCC(=O)N1c2ccccc2C(C)(c2ccccc2)CC1(C)C (centres undefined) | -8.1% | · | -1.3% | ? | -7.3% | 3.5%
COc1cccc(/C=N/NC(=O)CCn2c3ccccc3c3ccccc32)c1 | ? | -0.9% | -2.5% | 3.2% | -17.7% | -2.8%
CCCc1cc(-c2[nH]ncc2-c2ccc3c(c2)OCCCO3)c(O)cc1OC | -13.0% | -3.5% | -7.3% | ? | 10µM*[quencher] | 1.3%
Cc1nnc(N2CCN(c3ccccc3F)CC2)c2c1nnn2Cc1ccc(F)cc1 | 0.0% | · | -0.6% | -2.1% | -11.6% | 2.1%
COC1=C/C(=C/c2c(N)n3nc(-c4ccc(C)cc4)sc3nc2=O)C=CC1=O | 1.3% | 131.6% | -2.3% | 10µM* | ? | 7.4%
COc1ccc(Nc2nc(-c3sc(N)nc3C)cs2)cc1 | ? | 79.7% | 2.1% | 8.91µM* | ? | 10.7%
Cc1ccc2c(N)c(C)ccc2c1 | 3.6% | 7.3% | -0.1% | -16.9% | -17.0% | -2.9%
Cc1ccccc1NC(NC(=O)OCCn1c([N+](=O)[O-])cnc1C)C(Cl)(Cl)Cl (centres undefined) | 7.5% | -3.4% | 7.08µM*[quencher] | -0.9% | -8.4% | -25.9%[53 µM]
Cc1cccc(Nc2nc(-c3ccncc3)cs2)c1 | ? | -1.9% | -1.6% | ? | ? | 6.4%
CCOC(=O)/C(C#N)=C\c1ccco1 | -9.1% | 26.4% | 2.8% | -15.5% | -8.1% | 8.2%
O=C(Cn1c(O)c(/C=C2\C=Nc3ccccc32)sc1=O)N1CCOCC1 | -12.1% | 12.9% | 0.9% | 0.7% | -12.2% | 9.9%
Cc1cc(C)c2nc(C(F)(F)F)nc(N3CCN(C(=O)c4ccco4)CC3)c2c1 | -7.8% | -8.1% | -1.2% | -8.7% | -0.5% | -12.9%
Cc1cc(C(C)(C)C)cc(C)c1C(=O)O | -14.8% | 6.4% | -0.1% | -7.2% | -15.1% | -3.9%
CCN(Cc1ccccc1)c1ccc(/C=N/NC(=O)c2cccc(S(=O)(=O)N3CCOCC3)c2)cc1 | 17.4% | 8.0% | -1.0% | -8.9% | -29.6% | -3.9%
O=C(Nc1cc(Cl)cc(Cl)c1)c1ccc(F)c(S(=O)(=O)NC2CCCC2)c1 | 10µM* | · | -3.0% | 1.4% | ? | 12.2%
SMILES | Tau FP inhib | RGS12 GoLoco inh | TexasRed fluor | Tau fibril ThT | Tau fluor cs | TRb SRC2 PPI
CC(CNC(=S)Nc1cc(F)cc(F)c1)CSc1ccc(Cl)cc1 (centres undefined) | 28.2µM* | 10.7% | -2.5% | 5.0% | ? | -8.0%
CC(=O)Nc1ccc(S(=O)(=O)Nc2nc3ccc([N+](=O)[O-])cc3s2)cc1 | 2.0% | 9.9% | ? | ? | -15.6% | 15.4%
CC(C)Oc1ccc(C(=O)NCC(c2ccc(N(C)C)cc2)N2CCc3ccccc32)cc1 (centres undefined) | -1.4% | · | -3.3% | ? | ? | -4.3%
O=c1c(O)c(-c2ccc(O)c(O)c2)oc2c(OC3OC(CO)C(O)C(O)C3O)c(O)cc(O)c12 (centres undefined) | ? | -6.2% | -1.9% | 14.1µM* | -28.2% | 3.6%
CN(C)c1ccc(/C=N/NC(=O)c2nonc2N)cc1[N+](=O)[O-] | -0.2% | 2.7% | -17.9% | 15.8µM* | -18.5% | -0.8%
CCc1ccccc1NC(=O)c1cnc2sc(N3CCCC3)nn2c1=O | -8.5% | · | 35.5µM*[quencher] | -10.5% | -12.7% | -15.9%
CC(=O)Nc1ccc2nc(NC(=O)c3cccs3)sc2c1 | -3.8% | 9.4% | -3.4% | · | -6.0% | 4.4%
CC(C)c1ccc(NS(=O)(=O)c2ccc3[nH]cc(C(=O)NC4CCCCC4)c(=O)c3c2)cc1 | 3.55µM* | · | -2.7% | ? | ? | 1.8%
COCc1cc(C)nc2sc3c(c12)NC(c1ccccc1C(=O)O)N(c1ccc(OC)cc1)C3=O (centres undefined) | 3.4% | · | -1.6% | -3.6% | 7.1% | -2.3%
CCN(CC)c1ccc(NC2CC(=O)N(CCc3ccc(OC)cc3)C2=O)cc1 (centres undefined) | ? | 9.1% | 19.4% | 11.2µM* | ? | -13.1%
COc1ccc(OC)c(NC(=O)COC(=O)Cc2ccc(-c3ccccc3)cc2)c1 | 12.5% | 8.3% | -0.9% | -14.0% | -29.2% | 4.5%
COc1ccc(NC(=S)NNc2ccc(S(=O)(=O)Nc3ccccc3C(=O)O)cc2[N+](=O)[O-])cc1 | ? | -6.2% | -10.5% | 12.6µM* | 10µM*[quencher] | 2.5%
CCOC(=O)C1=C(O)/C(=C/c2ccc(-c3ccccc3C(=O)O)o2)SC1=Nc1ccc(OC)cc1 | 5.2% | 10.1% | -11.7% | 15.8µM* | -6.7% | 2.2%
Oc1ccc(/C=N/NC(=S)Nc2cccnc2)c(O)c1O | 2µM* | -14.7% | ? | 1.58µM* | 11.2µM*[quencher] | -4.0%
CCn1c(C)c(P(c2ccccc2)c2ccccc2)[n+]2ccccc12 | 5.6% | 7.3% | -0.1% | -1.7% | 0.1% | 5.4%
C(=N\Nc1nc2ccccc2[nH]1)/c1ccc2ncccc2c1 | ? | 10.2% | -9.8% | · | ? | 11.1%
Cc1ccc(C)c(NC(=O)N2CCC(CN3CCOCC3)CC2)c1 | -2.7% | · | ? | 8.1% | 10.4% | -16.0%

Screening results: PubChem, National Center for Advancing Translational Sciences (NCATS)
